# Source: PubChem BioAssay AID2101 (National Center for Advancing Translational Sciences (NCATS), 2009)
# Values joined by “and” are separate entries in the source; they are usually repeats but may differ in a detail not shown here. Equal values may be shown once. About 300 (0.091%) of roughly 330,000 compounds were called active. About 4% were inconclusive and are not listed. The call rests on the fitted dose curve; in most records, active means well fitted inhibition curve with a large enough effect; inconclusive means small, poorly fitted or top-dose-only effect, or effect the other way, or another doubt; inactive means no such curve, though single readings can be large or run the other way. The entries come from a sample that favours actives as a whole. A call without a number means that no potency is given here. Some structures have more than one record in an assay (separate samples or runs), and their calls can disagree.
# Biological target: Lysosomal acid glucosylceramidase (Homo sapiens) (UniProt P04062)
# Test: qHTS Assay for Inhibitors and Activators of N370S glucocerebrosidase as a Potential Chaperone Treatment of Gaucher Disease
# Conditions: N370S GC spleen homogenate, 4MU-glucoside fluorescence; series mostly up to 59.4 µM
# Source text: NIH Chemical Genomics Center [NCGC]
# NIH Molecular Libraries Probe Production Centers Network [MLPCN]
# Assay Submitter (PI): Wei Zheng
# Glucocerebrosidase (GC) catalyzes the hydrolysis of beta-glucocerebroside to glucose and ceramide in lysosomes. Mutations in the glucocerebrosidase gene result in Gaucher disease, an autosomal recessive lysosomal storage disorder. Many of the mutations encountered in patients with Gaucher disease are missense alterations that may cause misfolding, decreased stability and/or mistrafficking of this lysosomal protein. […] These inhibitors include iminosugar analogs and three non-iminosugar inhibitors identified from a previous HTS of 62,000 compounds with the wild type recombinant enzyme. However, the enhancement of enzyme activity by the chaperone action of an enzyme inhibitor must be balanced against the direct inhibition of the enzyme. An enzyme activator could also function as a chaperone by binding to the enzyme and helping to correct its misfolding and mistrafficking. While activators for GC have not yet been identified, they may have better therapeutic potential than inhibitors. Therefore the discovery and development of chemical activators may provide a new strategy for the chaperone therapy.
# We have optimized a new assay using N370S mutant GC derived from the spleen of a Gaucher patient. […] In addition, the MLPCN compound library has expanded, which increases the chance of finding new and better probes.
# NCGC Assay Protocol Summary:
# This is a fluorogenic enzyme assay with 4-methylumbelliferyl-beta-D-glucopyranoside as the substrate and N370S glucocerebrosidase from human spleen homogenate as the enzyme preparation. Upon the hydrolysis of this fluorogenic substrate, the resulting product, […] which can be detected by a standard fluorescence plate reader. Data were normalized to the controls for basal activity (without enzyme) and 100% activity (with enzyme). The AC50 values were determined from concentration-response data modeled with the standard Hill equation.
# Assay buffer: 50 mM citric acid (titrated with potassium phosphate to pH 5.0), 100 mM potassium chloride, 10 mM sodium chloride, 1 mM magnesium chloride, 0.01% Tween-20.
# 1536-well assay protocol:
# (1) Add 2 ul/well of spleen homogenate (27 ug final)
# (2) Add 23 nL compounds in DMSO solution. The final titration was 0.5 nM to 58 uM.
# (3) Add 2 ul of substrate (1 mM final)
# (4) Incubate at 37C for 40 min.
# (5) Add 2 ul stop solution (1M NaOH and 1M Glycine mixture, pH 10)
# (6) Detect the assay plate in a ViewLux plate reader (PerkinElmer) with Ex=365 nm and Em=440nm.
# Keywords: Glucocerebrosidase, beta-glucosidase, Gaucher Disease, pharmacological chaperone, chaperone therapy, high throughput screening, glucocerebrosidase inhibitor, MLSMR, MLSCN, NIH Roadmap, qHTS and NCGC
# Potency means the concentration at half of the fitted maximal effect.
row,Structure (SMILES),Potency
1,CC(=O)[O][Sn]([c]1ccccc1)([c]1ccccc1)[c]1ccccc1,inactive
2,CC(Cl)Cl,inactive
3,CNCC[C@H](Oc1ccc(C(F)(F)F)cc1)c1ccccc1,inactive and 8.91 µM (active)
4,CC(C)CC(C)Nc1ccc(Nc2ccccc2)cc1 (stereo not given),inactive
5,CC(CCC(=O)O)C1CCC2C3C(O)C[C@@H]4CC(O)CC[C@@]4(C)C3CC[C@@]12C (stereo not given in full),inactive
